Results on 4 molecules are retold here after PubChem BioAssay.

Assay [1] in a line: rapamycin-like changes in RPL19A-GFP expression – cell-based, S. cerevisiae, multiplex flow cytometry, primary screen (AID 1862; in the data active means percent of DMSO control GFP below about 86%;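 further: lower values mimic rapamycin by blocking the RPL19A rise seen in DMSO cells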). The note with it: S. cerevisiae RPL19A-GFP strain, flow cytometry fluorescence, 3 h; at 10 µM; stronger effect = lower value. (In general: In flow cytometry, cells or beads pass a laser one at a time.)
Assay [2] can be described thus: TOR pathway GLN3 branch reporter MEP2-GFP changes – S. cerevisiae, multiplex flow cytometry, primary screen (AID 1867;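 active means GFP response, as percent of the DMSO control, above the screen-wide mean plus 3 SD, about 139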;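 further: median GFP channel fluorescence of barcode-gated MEP2-GFP cells measured by flow cytometry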). Conditions: S. cerevisiae MEP2-GFP strain, 3 h, at 10 µM, stronger effect = higher value, 100% means same as DMSO wells.
Assay [3] in a line: TOR pathway RTG branch CIT2 reporter changes – S. cerevisiae, GFP fusion, multiplex flow cytometry, primary screen (AID 1870;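 active means percent response above a set limit, the screen-wide mean plus 3 SD, cut at about 130% in these data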;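 further: barcoded CIT2-GFP strain pooled with four other GFP strains with rapamycin as positive control; median GFP fluorescence per well over plate mean of DMSO wells so 100% = DMSO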). Conditions: S. cerevisiae CIT2-GFP expression, 3 h, at 10 µM, stronger effect = higher value.
Assay [4] is described as follows: TOR pathway LAP4-GFP level changes – S. cerevisiae, multiplex flow cytometry, primary screen (AID 1873;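 active means GFP signal, as percent of the solvent control, above the screen mean plus 3 SD, about 149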). The note with it: S. cerevisiae LAP4-GFP expression, 3 h, at 10 µM, stronger effect = higher value.
Assay [5] in a line: yeast AGP1-GFP level changes, GLN3 branch – cell-based, multiplex flow cytometry, S. cerevisiae, primary screen (AID 1887;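 active means GFP signal above the screen-wide mean plus 3 SD, that is over about 124.5% of the solvent control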;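 further: AGP1-GFP fusion strain of S. cerevisiae within a five-strain barcoded multiplex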). Conditions: 3 h, at 10 µM, stronger effect = higher value.
A short description of assay [6]: reduced mouse 2C T cell binding to pMHC/ICAM-1 vesicles – MLPCN validation set, flow cytometry, LFA-1/ICAM-1 modulator project, pilot screen (AID 2523;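 active means response below a set limit, under 55% cells CD8-positive and vesicle-bound, and CD8 cells' 90th-percentile brightness under 279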;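 on vesicle binding response: mean PE anti-B7-1 fluorescence of CD8+ cells relative to row control; 100% = QL9-loaded vesicles with DMSO vehicle in the same plate row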). Conditions: 2C mouse CD8+ T cells, at 7 µM, stronger effect = lower value; double positive events: measured here: CD8+/vesicle+ event percentage.
Assay [7] has as its target Integrin beta-1 (Homo sapiens) + Integrin alpha-4 (Homo sapiens) (UniProt P13612+P05556). In words: alpha4beta1 integrin LIBS antibody binding reduction – U937 cells, HUTS-21 mAb, flow cytometry, validation set, VLA-4 allosteric modulator project, pilot screen (AID 2674;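 active means inhibition above 50%, about 3 SD of the validation set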;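 further: antibody binding induced by the VLA-4 ligand LDV present at three times its Kd; 0% = LDV ligand with antibody and no compound and 100% = antibody without LDV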). Conditions: HUTS-21 LIBS mAb binding, at 6.7 µM, stronger effect = higher value, binding induced by LDV ligand.

Assay [8] can be described thus: calorie-restriction mimetic ROS inhibitors, yeast – validation compound set, pilot screen (AID 2706;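 active means superoxide response below 65% of plate, a cut near 3 SD across the whole screen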;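 further: yeast exposed to compound for one week at 30 degrees C before staining; 100% = mean of all compound wells on the same plate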). The note with it: S. cerevisiae aging, superoxide DHE fluorescence; at 10 µM; stronger effect = lower value.
The target in assay [9] is Beta-adrenergic receptor kinase 1 (Homo sapiens) (UniProt P25098). Description: GRK2 binders displacing RNA aptamer, biochemical, validation, human GRK2, bead flow cytometry (AID 488806;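 active means aptamer binding inhibition above 30%, about 3 SD of noise from non-fluorescent compounds; inactive means inhibition at or below 30%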). Conditions: bead-bound GRK2, FAM-aptamer displacement, at 10 µM, stronger effect = higher value.
Sequence of Beta-adrenergic receptor kinase 1 (Homo sapiens) (P25098 whole entry, looked up): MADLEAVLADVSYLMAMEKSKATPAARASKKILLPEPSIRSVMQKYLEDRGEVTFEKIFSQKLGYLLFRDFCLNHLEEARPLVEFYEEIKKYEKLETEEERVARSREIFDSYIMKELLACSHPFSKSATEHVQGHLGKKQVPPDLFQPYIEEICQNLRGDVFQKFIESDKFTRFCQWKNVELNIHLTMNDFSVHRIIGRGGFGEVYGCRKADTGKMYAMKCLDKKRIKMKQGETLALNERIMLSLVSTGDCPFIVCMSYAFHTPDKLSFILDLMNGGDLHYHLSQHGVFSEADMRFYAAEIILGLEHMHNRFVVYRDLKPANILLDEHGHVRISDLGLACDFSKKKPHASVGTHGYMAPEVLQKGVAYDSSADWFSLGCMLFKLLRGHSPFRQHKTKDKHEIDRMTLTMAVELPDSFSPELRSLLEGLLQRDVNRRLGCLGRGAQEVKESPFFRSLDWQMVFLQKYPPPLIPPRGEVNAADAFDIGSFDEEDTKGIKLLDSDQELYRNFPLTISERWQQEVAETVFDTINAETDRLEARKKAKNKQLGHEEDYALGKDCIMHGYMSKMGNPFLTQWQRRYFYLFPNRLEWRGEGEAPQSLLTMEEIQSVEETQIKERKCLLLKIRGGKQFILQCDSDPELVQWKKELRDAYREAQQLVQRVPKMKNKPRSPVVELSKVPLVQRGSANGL
Assay [10] concerns the target Beta-2 adrenergic receptor (Homo sapiens) (UniProt P07550). In words: agonist-induced loss of surface beta2AR – cell-based, FAP fluorogen, flow cytometry, validation set, pilot screen (AID 504459;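 active means percent response above 42, roughly 3 SD of non-fluorescent test compounds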;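 further: agonist-driven loss of surface beta2AR via internalization measured by FAP dye flow cytometry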). The note with it: Am2.2-beta2AR cells, at 10 µM, stronger effect = higher value.
Assay [11] concerns the target AP-2 complex subunit beta (Homo sapiens) (UniProt P63010). In words: beta-arrestin/AP2 interaction blockers – biochemical, validation set, GST-AP2 beads, flow cytometry, pilot screen (AID 504541;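 active means inhibition above 54%, about 3 SD of non-fluorescent compounds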;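 further: AP2 carries R879A mutation and is captured from E. coli lysate; bead-bound FITC arrestin peptide fluorescence measuring arrestin peptide binding to AP2; 0% = DMSO wells and 100% = excess unlabeled arrestin peptide control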). Conditions: FITC arrestin peptide, at 10 µM, stronger effect = higher value, AP2 beta2 appendage fragment, R879A mutant.
Assay [12] in a line: cytosolic pH regulators acting via V-ATPase – S. cerevisiae, pHLuorin, HTS validation (AID 504600; in the data active means response above about 15%;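 further: plate controls were DMSO for no effect and reference compound for full effect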). The note with it: V-ATPase proton transport, at 10 µM, stronger effect = higher value.
Assay [13] concerns anti-desmoglein-3 scFv antibody binding to human DSG3. In words: blockers of pathogenic pemphigus antibody–desmoglein-3 binding – biochemical, validation compound set, bead-based, flow cytometry, pilot screen (AID 588368).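 Further: signal is the median channel fluorescence of bead-bound GFP antibody.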 The note with it: Protein G beads, DSG3-Fc, scFv-GFP binding, at 10 µM, stronger effect = lower value.
The nature of assay [14]: Nile Red efflux blockade in pump-expressing yeast – validation compound set, multiplex, phenotypic, pilot screen (AID 588506;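 active means efflux inhibition above 0.42, the validation set average plus 4 SD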;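 further: Nile Red retained in cells so higher fluorescence means more efflux inhibition; 0 = negative control wells and 1 = enniatin B 25 µM full block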). The note with it: S. cerevisiae pump-expressing triplex, Nile Red efflux flow cytometry; at 10 µM; stronger effect = higher value; the pumps come from Candida albicans.
In assay [15] the target is ATP-binding cassette sub-family B member 6 (Homo sapiens) (UniProt Q9NP58). Description: blockers of ABCB6-driven porphyrin uptake – K562-ABCB6 cells, flow cytometry, validation set, pilot screen (AID 588550;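 active means inhibition above the screen-wide mean plus 3 SD, about 51%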;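 further: 0% = DMSO wells and 100% = benzethonium chloride 70 µM positive control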). Conditions: K562-ABCB6 porphyrin accumulation, 1 h, at 10 µM, stronger effect = higher value.
Sequence of ATP-binding cassette sub-family B member 6 (Homo sapiens) (Q9NP58 whole entry, looked up): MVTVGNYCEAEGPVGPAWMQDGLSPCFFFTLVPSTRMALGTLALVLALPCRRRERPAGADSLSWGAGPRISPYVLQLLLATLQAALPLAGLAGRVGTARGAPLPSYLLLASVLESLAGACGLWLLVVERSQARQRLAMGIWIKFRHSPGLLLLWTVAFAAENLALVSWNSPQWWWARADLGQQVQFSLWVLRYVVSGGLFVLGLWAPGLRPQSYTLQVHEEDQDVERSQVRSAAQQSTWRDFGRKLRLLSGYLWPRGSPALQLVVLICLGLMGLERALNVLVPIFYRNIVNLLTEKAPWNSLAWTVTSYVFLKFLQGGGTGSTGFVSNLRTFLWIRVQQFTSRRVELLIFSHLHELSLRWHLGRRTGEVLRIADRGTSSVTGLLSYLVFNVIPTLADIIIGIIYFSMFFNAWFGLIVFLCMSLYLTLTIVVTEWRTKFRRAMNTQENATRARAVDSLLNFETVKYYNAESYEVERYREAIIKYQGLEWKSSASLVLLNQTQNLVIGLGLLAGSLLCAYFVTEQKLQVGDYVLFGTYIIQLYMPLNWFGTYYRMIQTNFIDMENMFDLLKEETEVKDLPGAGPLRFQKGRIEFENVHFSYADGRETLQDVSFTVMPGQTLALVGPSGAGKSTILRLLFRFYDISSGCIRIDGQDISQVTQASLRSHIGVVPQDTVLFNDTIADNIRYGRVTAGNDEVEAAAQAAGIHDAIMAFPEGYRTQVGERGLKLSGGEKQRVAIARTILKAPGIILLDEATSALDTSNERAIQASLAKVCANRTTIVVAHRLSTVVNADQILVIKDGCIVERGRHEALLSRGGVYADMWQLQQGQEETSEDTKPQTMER
The nature of assay [16]: AML differentiation inducers, ER-HoxA9 marrow cells – cell-based, GFP/MAC1 double positive, flow cytometry, validation set, primary screen (AID 588685;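 active means differentiation response of at least 50%, scaled between solvent and reference control, from cells with both markers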;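 further: compound exposure lasts four days before antibody staining and flow analysis; 0% = DMSO wells and 100% = 5 µM fulvestrant positive control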). Conditions: stronger effect = higher value, normalized: vehicle 0, fulvestrant 100.

Results filed as inconclusive are left out. Active and inactive are the calls of the source.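 How the source made its calls, unless noted: active means binding below the plate cutoff, the plate median minus 3 SD, with a reading above zero; inconclusive means below the plate cutoff but reading exactly zero; inactive means the rest.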

Sequence of Beta-2 adrenergic receptor (Homo sapiens) (P07550 whole entry, looked up): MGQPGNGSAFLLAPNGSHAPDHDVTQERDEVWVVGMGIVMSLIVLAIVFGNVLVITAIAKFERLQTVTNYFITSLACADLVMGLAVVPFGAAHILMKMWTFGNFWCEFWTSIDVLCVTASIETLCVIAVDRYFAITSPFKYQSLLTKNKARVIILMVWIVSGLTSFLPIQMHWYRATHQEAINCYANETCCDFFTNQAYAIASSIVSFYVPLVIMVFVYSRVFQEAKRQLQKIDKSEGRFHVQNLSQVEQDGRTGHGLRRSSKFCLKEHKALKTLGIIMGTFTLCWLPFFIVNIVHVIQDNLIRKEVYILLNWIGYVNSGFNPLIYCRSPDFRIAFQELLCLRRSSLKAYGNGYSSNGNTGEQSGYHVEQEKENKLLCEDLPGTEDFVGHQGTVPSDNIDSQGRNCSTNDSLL
Sequence of Integrin beta-1 (Homo sapiens) + Integrin alpha-4 (Homo sapiens) (P05556 whole entry, looked up): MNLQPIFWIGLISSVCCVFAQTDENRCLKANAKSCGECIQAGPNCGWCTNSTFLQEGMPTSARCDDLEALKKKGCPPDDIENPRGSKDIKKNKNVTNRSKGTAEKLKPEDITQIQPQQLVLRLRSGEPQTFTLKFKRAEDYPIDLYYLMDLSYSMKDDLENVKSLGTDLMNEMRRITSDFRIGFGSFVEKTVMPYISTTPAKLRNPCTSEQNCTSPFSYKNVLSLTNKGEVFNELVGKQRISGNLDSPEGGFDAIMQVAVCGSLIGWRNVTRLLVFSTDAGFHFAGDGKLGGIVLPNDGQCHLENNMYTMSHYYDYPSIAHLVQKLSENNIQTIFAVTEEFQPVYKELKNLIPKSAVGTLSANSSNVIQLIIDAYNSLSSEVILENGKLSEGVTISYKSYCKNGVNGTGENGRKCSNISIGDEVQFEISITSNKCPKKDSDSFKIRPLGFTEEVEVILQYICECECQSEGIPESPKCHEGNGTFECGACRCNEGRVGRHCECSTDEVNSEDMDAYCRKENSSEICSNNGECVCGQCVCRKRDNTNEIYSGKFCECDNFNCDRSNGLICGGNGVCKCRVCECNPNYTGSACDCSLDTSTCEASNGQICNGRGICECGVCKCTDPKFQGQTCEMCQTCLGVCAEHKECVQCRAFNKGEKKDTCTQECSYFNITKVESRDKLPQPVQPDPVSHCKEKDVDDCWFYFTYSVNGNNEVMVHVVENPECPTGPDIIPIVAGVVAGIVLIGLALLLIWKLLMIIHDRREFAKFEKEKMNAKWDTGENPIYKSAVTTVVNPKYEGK
Sequence of Integrin beta-1 (Homo sapiens) + Integrin alpha-4 (Homo sapiens) (P13612 whole entry, looked up): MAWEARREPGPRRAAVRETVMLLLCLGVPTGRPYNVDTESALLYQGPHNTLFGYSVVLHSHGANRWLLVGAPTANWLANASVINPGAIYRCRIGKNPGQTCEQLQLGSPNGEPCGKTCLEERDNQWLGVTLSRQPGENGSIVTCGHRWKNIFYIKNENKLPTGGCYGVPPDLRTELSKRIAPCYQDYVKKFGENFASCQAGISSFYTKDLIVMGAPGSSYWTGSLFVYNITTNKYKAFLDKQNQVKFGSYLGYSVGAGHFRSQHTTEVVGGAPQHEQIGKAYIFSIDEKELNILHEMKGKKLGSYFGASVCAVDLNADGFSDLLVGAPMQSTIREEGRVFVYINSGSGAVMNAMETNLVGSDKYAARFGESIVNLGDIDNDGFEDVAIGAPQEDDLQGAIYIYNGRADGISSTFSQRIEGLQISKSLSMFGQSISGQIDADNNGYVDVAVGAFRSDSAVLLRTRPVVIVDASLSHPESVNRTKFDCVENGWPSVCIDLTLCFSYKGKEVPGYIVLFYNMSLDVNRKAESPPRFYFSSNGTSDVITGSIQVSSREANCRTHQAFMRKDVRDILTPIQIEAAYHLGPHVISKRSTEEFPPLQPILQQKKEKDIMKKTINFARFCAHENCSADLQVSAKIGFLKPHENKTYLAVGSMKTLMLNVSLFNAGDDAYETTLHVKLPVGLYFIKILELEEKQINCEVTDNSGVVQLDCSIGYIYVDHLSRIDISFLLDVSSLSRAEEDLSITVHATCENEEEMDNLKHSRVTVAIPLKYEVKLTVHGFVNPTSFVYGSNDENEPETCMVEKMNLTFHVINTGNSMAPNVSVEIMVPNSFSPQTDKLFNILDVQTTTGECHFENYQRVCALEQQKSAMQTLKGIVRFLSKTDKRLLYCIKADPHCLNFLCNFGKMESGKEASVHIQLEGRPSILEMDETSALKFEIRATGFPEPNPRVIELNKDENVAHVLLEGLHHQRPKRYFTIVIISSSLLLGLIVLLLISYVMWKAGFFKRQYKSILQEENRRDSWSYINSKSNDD
Sequence of AP-2 complex subunit beta (Homo sapiens) (P63010 whole entry, looked up, the tested form may be a part, one chain of several): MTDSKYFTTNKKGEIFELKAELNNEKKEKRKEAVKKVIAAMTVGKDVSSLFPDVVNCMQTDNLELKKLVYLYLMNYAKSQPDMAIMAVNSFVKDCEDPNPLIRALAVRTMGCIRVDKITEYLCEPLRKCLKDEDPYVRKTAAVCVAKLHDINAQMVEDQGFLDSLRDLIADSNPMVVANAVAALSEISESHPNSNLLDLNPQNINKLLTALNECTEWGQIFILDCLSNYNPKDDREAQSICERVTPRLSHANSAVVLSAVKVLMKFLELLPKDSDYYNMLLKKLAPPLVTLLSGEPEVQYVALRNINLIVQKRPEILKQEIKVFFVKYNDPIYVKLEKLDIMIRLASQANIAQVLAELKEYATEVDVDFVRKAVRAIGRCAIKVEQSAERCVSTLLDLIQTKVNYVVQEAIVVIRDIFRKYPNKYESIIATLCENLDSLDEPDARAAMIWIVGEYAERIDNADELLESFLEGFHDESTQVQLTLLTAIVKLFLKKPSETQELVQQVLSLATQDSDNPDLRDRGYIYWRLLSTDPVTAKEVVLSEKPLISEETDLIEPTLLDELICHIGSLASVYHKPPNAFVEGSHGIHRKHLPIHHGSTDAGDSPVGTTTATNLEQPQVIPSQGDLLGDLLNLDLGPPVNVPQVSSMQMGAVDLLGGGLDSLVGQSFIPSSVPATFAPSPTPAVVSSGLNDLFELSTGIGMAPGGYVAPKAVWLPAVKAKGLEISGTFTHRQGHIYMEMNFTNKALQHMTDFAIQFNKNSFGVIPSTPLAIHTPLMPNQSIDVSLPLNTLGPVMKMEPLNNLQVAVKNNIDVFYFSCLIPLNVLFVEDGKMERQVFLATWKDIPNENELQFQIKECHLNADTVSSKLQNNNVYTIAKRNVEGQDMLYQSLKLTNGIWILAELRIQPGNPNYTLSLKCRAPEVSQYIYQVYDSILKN

Broadly, the inhibition is the drop in the measured response relative to a control, in per cent. On to `COC(=O)C1=C(C)NC(C)=C(C(=O)OCCN(C)Cc2ccccc2)C1c1cccc([N+](=O)[O-])c1` (stereo not drawn), for which, in assay [1], the percent of DMSO control GFP was 101% (inactive). Moreover, the figures for the GFP response vs DMSO in assay [2] and in [4] were 108% (inactive) and 100% (inactive), respectively. Further, in [3], the percent response of DMSO control is 96.5% (inactive). The GFP response, % of DMSO in [5] is 110% (inactive). The molecule also gave a double positive events in [6] of 61.3%. The vesicle binding response in assay [6] was 159% (inactive). The inhibition in assay [7] was 0.25% (inactive); in [11], 57.5% (active); in assay [15], -2% (inactive). Besides, the superoxide response (% of plate) in [8] is 98.7% (inactive). Also, the aptamer binding inhibition in assay [9] is 1% (inactive). The response in [10] is 0.14% (inactive); in assay [12], -9.84% (inactive). For the same molecule, in [13], the binding (% of control) was 97.3% (inactive). In addition, the efflux inhibition (fraction of control) in assay [14] is 0.01 (inactive). The differentiation response in assay [16] is -1.65% (inactive).
As for `CCn1c(SCC(=O)c2ccccc2)nc2ccccc2c1=O`, the percent of DMSO control GFP in assay [1] is 103% (inactive). Also, the values for the GFP response vs DMSO in assay [2] and in [4] were 108% (inactive) and 115% (inactive), respectively. The percent response of DMSO control in [3] was 99.7% (inactive). Besides, the GFP response, % of DMSO in [5] was 104% (inactive). This molecule came in with a double positive events in assay [6] of 60.3%. For the same molecule, in assay [6], the vesicle binding response was 176% (inactive). The inhibition in assay [7] was -18.5% (inactive); in [11], 9.92% (inactive); in [15], 9% (inactive). The superoxide response (% of plate) in assay [8] is 110% (inactive). In assay [9], the aptamer binding inhibition is -1% (inactive). The response in assay [10] was 0.7% (inactive); in [12] it was -1.15% (inactive). Moreover, the binding (% of control) in [13] was 99.6% (inactive). For the same molecule, in assay [14], the efflux inhibition (fraction of control) was 0.53 (active). Also, in assay [16], the differentiation response was -14.8% (inactive).
For the molecule `Clc1cc(-c2ccc(/C=N/n3cnnc3)o2)ccc1Br`, in assay [1], the percent of DMSO control GFP was 100% (inactive). For the same molecule, the GFP response vs DMSO in [2] is 103% (inactive); in [4] it was 114% (inactive). Moreover, in assay [3], the percent response of DMSO control is 102% (inactive). The GFP response, % of DMSO in assay [5] is 99.9% (inactive). Also, the double positive events in assay [6] is 56.6%. The vesicle binding response in assay [6] was 130% (inactive). The inhibition in [7] is -3.77% (inactive); in [11] it was 0.75% (inactive); in assay [15], -9% (inactive). For the same molecule, the superoxide response (% of plate) in assay [8] was 97% (inactive). Also, in assay [9], the aptamer binding inhibition was -5% (inactive). Also, the response in assay [10] is -6.37% (inactive); in assay [12], 3.36% (inactive). The binding (% of control) in assay [13] is 98.8% (inactive). Further, the efflux inhibition (fraction of control) in [14] was -0.36 (inactive). Moreover, the differentiation response in assay [16] is -4.57% (inactive).
In the case of `COc1ccc2cc(C(=O)Nc3ccc(S(N)(=O)=O)cc3)sc(=O)c2c1OC`, the percent of DMSO control GFP in assay [1] was 93.7% (inactive). In addition, the GFP response vs DMSO in assay [2] is 110% (inactive); in assay [4] it was 79.8% (inactive). The percent response of DMSO control in assay [3] is 114% (inactive). The GFP response, % of DMSO in assay [5] was 98.9% (inactive). For the same molecule, in assay [6], the double positive events is 57.9%. Further, the vesicle binding response in [6] was 258% (inactive). Also, the inhibition in [7] was 3.55% (inactive); in assay [11], -1.93% (inactive); in assay [15], 7% (inactive). Also, the superoxide response (% of plate) in assay [8] is 101% (inactive). The aptamer binding inhibition in [9] is -4% (inactive). For the same molecule, the response in [10] is 19.2% (inactive); in [12], 0.97% (inactive). For the same molecule, in assay [13], the binding (% of control) is 97.8% (inactive). Besides, the efflux inhibition (fraction of control) in assay [14] was 0.19 (inactive). Moreover, the differentiation response in assay [16] was -9.01% (inactive).
